Sfp PPTase inh: inhibitors of Bacillus subtilis Sfp phosphopantetheinyl transferase. Potency, µM, without a hit: largest response in the series, negative = inhibition, actives largely listed as inhibitors. AID 1490. Biochemical Sfp PPTase activity, qHTS. 310,000 compounds, 3.5% hits. Q9F4F7;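 further: the enzyme is Sfp with the accession as filed and its product quenches rhodamine fluorescence; 0% = enzyme reaction without inhibitor and -100% = no enzyme wells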
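Step 1, compound plus 15 nM Sfp-PPTase, 15 min, room temperature. Step 2, add rhodamine-CoA (5 uM) and BHQ-2-YbbR (12.5 uM). Step 3, read 525/598 nm fluorescence at 0 and 30 min.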
VDR inhibitor: blocks the human vitamin D receptor; AID 504847; 400,000 compounds, 0.93% hits; VDR-SRC2-3 peptide fluorescence polarization, 2 h; Potency, µM, inactives show max response, negative = inhibition, hits mostly inhibitors
Target sequence (P11473 whole entry, looked up): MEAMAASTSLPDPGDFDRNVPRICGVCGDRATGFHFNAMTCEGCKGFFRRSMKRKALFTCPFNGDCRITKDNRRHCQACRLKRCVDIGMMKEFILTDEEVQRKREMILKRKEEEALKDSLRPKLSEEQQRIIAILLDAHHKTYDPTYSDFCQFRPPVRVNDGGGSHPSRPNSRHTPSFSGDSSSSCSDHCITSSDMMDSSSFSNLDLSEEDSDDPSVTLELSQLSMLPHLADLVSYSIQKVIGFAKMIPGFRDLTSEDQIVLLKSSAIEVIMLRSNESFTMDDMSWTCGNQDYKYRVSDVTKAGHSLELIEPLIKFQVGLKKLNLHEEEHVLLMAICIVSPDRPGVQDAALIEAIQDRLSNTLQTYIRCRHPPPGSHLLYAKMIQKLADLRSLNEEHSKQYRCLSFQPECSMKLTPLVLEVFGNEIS
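Fluorescence polarization assay measuring small-molecule disruption of VDR binding to the coregulator peptide SRC2-3. Compounds were pin-transferred (23 nl) into the reagent mix and incubated 2 h at room temperature before reading.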
Tau FP inhib: tau fibrillization inhibition (FP); K18 P301L tau heparin fibrillization, Alexa594 FP, 6 h; Potency, µM (top dose mostly 57.7 µM), for inactives: top-dose activity, negative = inhibition, actives largely listed as inhibitors; 280,000 compounds, 0.39% hits; AID 1468; further: nearly all actives have a fitted effect of over 55% in size
Target sequence (P10636 561-689 P618L limits assumed): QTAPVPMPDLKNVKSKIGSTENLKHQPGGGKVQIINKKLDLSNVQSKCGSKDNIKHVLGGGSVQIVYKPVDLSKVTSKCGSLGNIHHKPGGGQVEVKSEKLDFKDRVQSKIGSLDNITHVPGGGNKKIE
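Heparin (20 uM) drove fibril formation of recombinant tau K18 P301L, 15 uM unlabeled with 0.24 uM Alexa 594 label, for 6 hr at 37 C in 100 mM sodium acetate pH 7. Fluorescence polarization (555/632 nm) read 1 hr after 30 uM ThT.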
Tau fluor counter: counter-screen for tau fibril formation inhibitors; tau K18 P301L Alexa594 fluorescence, heparin fibrillization; Potency, µM (titrated, usually from 57.7 µM), without a hit: at the highest dose activity change, negative = decrease; 280,000 compounds, 0.93% hits; AID 1463; further: nearly all actives have a fitted effect of over 55% in size
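Human K18 P301L tau (15 uM unlabeled plus 0.24 uM Alexa 594-labeled, final) in 100 mM sodium acetate pH 7 was mixed with compound and 20 uM heparin and incubated 6 hr at 37 C.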
Tau ThT inhib: inhibitors of human tau fibril formation, thioflavin T binding. 270,000 compounds, 2.1% hits. recombinant tau K18 P301L (four-repeat tau fragment), heparin-induced fibrillization, ThT fluorescence. Potency, µM (top dose mostly 57.4 µM), without a hit: at the highest dose activity, negative = inhibition, usual class: inhibitors. P10636; further: nearly all actives have a fitted effect of over 55% in size
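Tau K18 P301L fragment (15 uM unlabeled plus 0.24 uM Alexa 594-labeled) in 100 mM sodium acetate pH 7 with compound, fibrillization induced by 20 uM heparin for 6 hr at 37 C. Thioflavin T (30 uM) added, fluorescence read after 1 hr (ex 450, em 510 nm).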
PLK1 PBD inh: PLK1 (human) polo-box domain binding inhibition; P53350; Plk1 PBD binding of FITC phosphopeptide, fluorescence polarization; Potency, µM, for the others: max response, negative = inhibition, hits mostly inhibitors; 360,000 compounds, 2.8% hits; AID 720504; further: series mostly up to about 57 µM; nearly all actives have a fitted effect of over 65% in size
* marks the source's active call; other numbers are inactive results; [ ] = remark or other dose. Shown are actives, neighbours in structure and some others; about 6% of the full set was active somewhere. The call rests on the fitted dose curve; in most records, active means well fitted curve in the direction sought with a large enough effect; inconclusive means small, poorly fitted or top-dose-only effect, or another doubt; inactive means no such curve, though single readings can be large; an effect the other way counts as inactive or inconclusive. Unless noted, on the % scale 0 is the no-effect control and ±100 the full control effect; potency means the concentration at half of the fitted maximal effect.

How did COc1ccc(NC(=O)CSc2nc3c(oc4ccccc43)c(=O)n2-c2ccc(C)c(C)c2)cc1 do in these assays?
VDR inhibitor: -2.5%; Tau FP inhib: -25.9%; Tau fluor counter: -9.6%; Tau ThT inhib: 5.5%

Results for C/C(=N\Nc1cc(-c2ccccc2)nc(-c2ccc(Br)cc2)n1)c1cccc(N)c1 ?
VDR inhibitor: 4.7%; PLK1 PBD inh: -6.3%

What do the screens show for `CC(C)(C)C(=O)NC(=S)NNC(=O)c1sc2ccccc2c1Cl`?
Sfp PPTase inh: 3.5%; VDR inhibitor: -18.0%; Tau FP inhib: inconclusive; Tau fluor counter: -28.7%; Tau ThT inhib: inconclusive; PLK1 PBD inh: -24.4%

Results for COC(=O)C[C@@H]1C[C@@H]2c3cc(NC(=O)Cc4ccncc4)ccc3O[C@@H]2[C@@H](CO)O1 ?
PLK1 PBD inh: 6.3%

What do the screens show for `CC1=NN(c2ccccc2)C(=O)C1N=Nc1ccccc1` (stereo not given)?
Sfp PPTase inh: 17.6%; VDR inhibitor: -7.8%; Tau FP inhib: 3.7%; Tau fluor counter: -9.7%; Tau ThT inhib: inconclusive; PLK1 PBD inh: -1.6%

How did CCOc1ccc(OCC)c(NC(=O)C(NS(=O)(=O)c2ccc(Br)s2)c2ccccc2)c1 (stereo not given) do in these assays?
VDR inhibitor: 7.0%; Tau FP inhib: -2.0%; Tau fluor counter: -10.2%; Tau ThT inhib: 5.1%

How did Cc1nc2ccc([N+](=O)[O-])cc2nc1C do in these assays?
Sfp PPTase inh: 22.4%; VDR inhibitor: 15.2%; Tau FP inhib: -5.1%; Tau fluor counter: -5.7%; Tau ThT inhib: -10.2%; PLK1 PBD inh: 2.0%

What do the screens show for `O=C(Nc1cnn(Cc2c(Cl)cccc2Cl)c1)c1ccc([N+](=O)[O-])cc1`?
Sfp PPTase inh: -5.9%; VDR inhibitor: 11.3%; Tau FP inhib: inconclusive; Tau fluor counter: 25.1µM*[quencher]; Tau ThT inhib: -20.2%; PLK1 PBD inh: -17.7%

Results for Cc1n[nH]c(=S)n1/N=C/c1ccccc1OCc1ccc(Cl)cc1 ?
Sfp PPTase inh: 50.1µM*; VDR inhibitor: -3.5%; Tau FP inhib: -8.2%; Tau fluor counter: -13.5%; Tau ThT inhib: -5.6%; PLK1 PBD inh: -14.3%

What do the screens show for `COc1ccc(-n2c(Cc3cccn3C)nnc2SCC(=O)NCC2CCCO2)cc1` (stereo not given)?
Sfp PPTase inh: 50.1µM*; VDR inhibitor: 2.0%; Tau FP inhib: 6.0%; Tau fluor counter: 14.8%; Tau ThT inhib: 5.1%; PLK1 PBD inh: 3.7%

Results for Cc1cccc(C)c1NC(=O)C(=O)NCC(c1cccnc1)N1CCc2ccccc21 (stereo not given) ?
VDR inhibitor: 7.7%; Tau FP inhib: -4.6%; Tau fluor counter: -0.7%; Tau ThT inhib: 9.4%

Results for CCCCc1ccc(NC(=O)COc2cccc3c(=O)n(C)ccc23)cc1 ?
VDR inhibitor: 0.2%; Tau FP inhib: -13.9%; Tau fluor counter: -15.1%; Tau ThT inhib: -16.3%

Results for COc1ccccc1/C=N/N1CCN(c2ccc(Cl)cc2)CC1 ?
Sfp PPTase inh: 3.2%; VDR inhibitor: -1.2%; PLK1 PBD inh: -4.2%

How did CN(C)S(=O)(=O)c1cccc(NC(=O)CSc2cccc3cccnc23)c1 do in these assays?
Sfp PPTase inh: -1.9%; VDR inhibitor: -6.0%; PLK1 PBD inh: 10.6µM*

How did CN(C)c1ccc(/C=N/NC(=S)NCc2ccccc2)cc1 do in these assays?
Sfp PPTase inh: 27.0%; VDR inhibitor: -26.5%; Tau FP inhib: inconclusive; Tau fluor counter: inconclusive; Tau ThT inhib: inconclusive; PLK1 PBD inh: 23.8µM*

How did Cn1cc(-c2nc3cnc(N4CCNCC4)nc3n(Cc3ccc(F)cc3)c2=O)c2ccccc21 do in these assays?
Sfp PPTase inh: 20µM*; VDR inhibitor: 49.3%

What do the screens show for `CC(C)=Cc1oc2ccc([N+](=O)[O-])cc2c1N1CCOCC1`?
Sfp PPTase inh: -7.4%; VDR inhibitor: 5.5%; Tau FP inhib: -3.8%[2.34 µM]; Tau fluor counter: -4.6%[2.34 µM]; Tau ThT inhib: 2.7%; PLK1 PBD inh: -7.2%

Results for CSc1nnc(-c2ccccc2SC)o1 ?
Sfp PPTase inh: inconclusive; VDR inhibitor: -7.1%; Tau FP inhib: -5.8%; Tau fluor counter: 2.1%; Tau ThT inhib: 3.3%; PLK1 PBD inh: 29.9µM*

How did O=C1c2ccccc2C(Nc2ccc(F)c(Cl)c2)N1Cc1ccco1 (stereo not given) do in these assays?
Sfp PPTase inh: 31.6µM*; VDR inhibitor: 89.1µM*; Tau FP inhib: 3.6%; Tau fluor counter: -27.8%; Tau ThT inhib: inconclusive; PLK1 PBD inh: -27.0%

What do the screens show for `CC1CCN(C(=O)COC(=O)c2ccccc2NCCO)CC1`?
PLK1 PBD inh: -10.6%

What do the screens show for `CN(C)c1ccc(NC(=O)C2C3C=CC(C3)C2C(=O)O)cc1` (stereo not given)?
Sfp PPTase inh: 50.1µM*; VDR inhibitor: inconclusive; PLK1 PBD inh: -2.0%

Results for CCOc1cc(N2CCOCC2)c(OCC)cc1NC(=O)c1ccc2ccccc2n1 ?
Sfp PPTase inh: inconclusive; VDR inhibitor: -16.1%; Tau FP inhib: 12.1%; Tau fluor counter: inconclusive; Tau ThT inhib: 25.1µM*; PLK1 PBD inh: -5.8%

Results for Cc1cc(C)nc(Nc2ccc(N3CCCC3)cc2)n1 ?
Sfp PPTase inh: 79.4µM*; VDR inhibitor: -18.7%; Tau FP inhib: 5.0%; Tau fluor counter: inconclusive; Tau ThT inhib: inconclusive; PLK1 PBD inh: -5.0%

How did CCOc1ccccc1C(=O)Nc1cccc2ccc(C)nc12 do in these assays?
VDR inhibitor: 11.4%; Tau FP inhib: -3.4%; Tau fluor counter: 2.6%; Tau ThT inhib: 7.9%

Results for CCCCNc1nc(Oc2ccc(=O)n(-c3ccccc3)n2)nc(N(C)C)n1 ?
VDR inhibitor: -2.3%; Tau FP inhib: 6.5%; Tau fluor counter: -2.3%; Tau ThT inhib: 0.0%

What do the screens show for `CCOC(=O)c1sc(N2C(=O)C(O)=C(C(=O)c3ccc(C)o3)C2c2cccc([N+](=O)[O-])c2)nc1C` (stereo not given)?
Sfp PPTase inh: inconclusive; VDR inhibitor: inconclusive; PLK1 PBD inh: 23.8µM*

How did C=CCn1c(=O)c2c(nc(Br)n2Cc2ccccc2Cl)n(C)c1=O do in these assays?
Sfp PPTase inh: 4.9%; VDR inhibitor: -3.5%; Tau FP inhib: -14.0%; Tau fluor counter: -12.8%; Tau ThT inhib: -7.6%; PLK1 PBD inh: 29.9µM*

Results for CC(C)OCCCNC1=C(Cl)C(=O)c2ccccc2C1=O ?
Sfp PPTase inh: inconclusive; VDR inhibitor: 2.5%; Tau FP inhib: 7.2%; Tau fluor counter: inconclusive; Tau ThT inhib: 12.6µM*; PLK1 PBD inh: -5.0%

Screening data deposited in PubChem by National Center for Advancing Translational Sciences (NCATS).
